Paper PMC12820563, “FoxP3 forms a head-to-head dimer in vivo and stabilizes its multimerization on adjacent microsatellites”
Over roughly 16,000 sequences, “rpm ratio (pull-down/input)” has its median near 0.94; the highest 2% begin near 1.7. This is one part of a sample in which the highest values are shown more often than they occur.

Biological target: T1, MBP-FoxP1dN (Mus musculus, UniProt P58462 326-579)
T1 sequence: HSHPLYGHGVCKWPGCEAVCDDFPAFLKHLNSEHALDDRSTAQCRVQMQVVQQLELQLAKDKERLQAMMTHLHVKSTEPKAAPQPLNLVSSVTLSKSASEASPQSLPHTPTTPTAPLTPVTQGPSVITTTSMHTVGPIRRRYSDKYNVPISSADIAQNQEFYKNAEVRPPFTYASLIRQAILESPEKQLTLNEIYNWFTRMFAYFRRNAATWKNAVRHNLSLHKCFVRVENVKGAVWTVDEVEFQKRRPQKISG
Assay: PD-seq (MBP pull-down with sequencing); 20 mM Tris-HCl pH 7.5, 100 mM NaCl, 1.5 mM MgCl2, 0.4 uM protein, 0.1 uM dsDNA library, 30 min, room temperature, amylose pull-down; high values mean tight binding
Conditions: protein: recombinant; tags: His6-MBP; chain copies: 2; dsDNA, one strand shown
In short: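 The N-terminus-lacking fragment of mouse FoxP3 or FoxP1 carried a His6-MBP tag and was expressed in E. coli. At 0.4 µM it was incubated with 0.1 µM Klenow-filled degenerate double-stranded DNA library for 30 min at room temperature in Tris pH 7.5 buffer with NaCl and MgCl2, and complexes were caught on amylose resin, washed three times, released with proteinase K, PCR-barcoded and Illumina-sequenced. Binding is reads-per-million enrichment of pull-down over input with replicates pooled.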

Row | Sequence | binding signal
1 | GATGATTGTTCTCCCAGCTGATGAATTTCTGTCCTCGAGTAAACAAATTTTCCTAATCTTTCTGTTCAAGCGCCATCTAC | 0.915 RPM ratio (pull-down/input)
2 | GATGATTGTTCTCCCAGCTGATGAATTCAAACAATCGAGTAAACAAATTTTCCTAATCTTTCTGTTCAAGCGCCATCTAC | 1.81 RPM ratio (pull-down/input)
3 | GATGATTGTTCTCCCAGCTGATGAATTACTGTTTTCGAGTAAACAAATTTTCCTAATCTTTCTGTTCAAGCGCCATCTAC | 2.6 RPM ratio (pull-down/input)
4 | GATGATTGTTCTCCCAGCTGATGAATTCCGCCGATCGAGTAAACAAATTTTCCTAATCTTTCTGTTCAAGCGCCATCTAC | 0.721 RPM ratio (pull-down/input)
5 | GATGATTGTTCTCCCAGCTGATGAATTTCTTCTTTCGAGTAAACAAATTTTCCTAATCTTTCTGTTCAAGCGCCATCTAC | 1.01 RPM ratio (pull-down/input)
6 | GATGATTGTTCTCCCAGCTGATGAATTTAGATGCTCGAGTAAACAAATTTTCCTAATCTTTCTGTTCAAGCGCCATCTAC | 1.78 RPM ratio (pull-down/input)
7 | GATGATTGTTCTCCCAGCTGATGAATTCTCCGGGTCGAGTAAACAAATTTTCCTAATCTTTCTGTTCAAGCGCCATCTAC | 0.759 RPM ratio (pull-down/input)
8 | GATGATTGTTCTCCCAGCTGATGAATTTGTAGTATCGAGTAAACAAATTTTCCTAATCTTTCTGTTCAAGCGCCATCTAC | 1.47 RPM ratio (pull-down/input)
9 | GATGATTGTTCTCCCAGCTGATGAATTAGTTAGTTCGAGTAAACAAATTTTCCTAATCTTTCTGTTCAAGCGCCATCTAC | 0.968 RPM ratio (pull-down/input)
10 | GATGATTGTTCTCCCAGCTGATGAATTATACCCGTCGAGTAAACAAATTTTCCTAATCTTTCTGTTCAAGCGCCATCTAC | 0.898 RPM ratio (pull-down/input)
11 | GATGATTGTTCTCCCAGCTGATGAATTCTTGTTATCGAGTAAACAAATTTTCCTAATCTTTCTGTTCAAGCGCCATCTAC | 2.09 RPM ratio (pull-down/input)
12 | GATGATTGTTCTCCCAGCTGATGAATTAATGTAGTCGAGTAAACAAATTTTCCTAATCTTTCTGTTCAAGCGCCATCTAC | 1.24 RPM ratio (pull-down/input)
13 | GATGATTGTTCTCCCAGCTGATGAATTTTATGTCTCGAGTAAACAAATTTTCCTAATCTTTCTGTTCAAGCGCCATCTAC | 0.899 RPM ratio (pull-down/input)
14 | GATGATTGTTCTCCCAGCTGATGAATTATTTTGTTCGAGTAAACAAATTTTCCTAATCTTTCTGTTCAAGCGCCATCTAC | 1.32 RPM ratio (pull-down/input)
15 | GATGATTGTTCTCCCAGCTGATGAATTTAGCTCCTCGAGTAAACAAATTTTCCTAATCTTTCTGTTCAAGCGCCATCTAC | 0.946 RPM ratio (pull-down/input)
16 | GATGATTGTTCTCCCAGCTGATGAATTCTTTATATCGAGTAAACAAATTTTCCTAATCTTTCTGTTCAAGCGCCATCTAC | 1.02 RPM ratio (pull-down/input)
17 | GATGATTGTTCTCCCAGCTGATGAATTACTATATTCGAGTAAACAAATTTTCCTAATCTTTCTGTTCAAGCGCCATCTAC | 1.23 RPM ratio (pull-down/input)
18 | GATGATTGTTCTCCCAGCTGATGAATTTTGCTTATCGAGTAAACAAATTTTCCTAATCTTTCTGTTCAAGCGCCATCTAC | 2.09 RPM ratio (pull-down/input)
19 | GATGATTGTTCTCCCAGCTGATGAATTGCTATTATCGAGTAAACAAATTTTCCTAATCTTTCTGTTCAAGCGCCATCTAC | 1.8 RPM ratio (pull-down/input)
20 | GATGATTGTTCTCCCAGCTGATGAATTTGTTTTTTCGAGTAAACAAATTTTCCTAATCTTTCTGTTCAAGCGCCATCTAC | 2.09 RPM ratio (pull-down/input)

Row | Sequence | binding signal
21 | GATGATTGTTCTCCCAGCTGATGAATTGAGATGCTCGAGTAAACAAATTTTCCTAATCTTTCTGTTCAAGCGCCATCTAC | 1.07 RPM ratio (pull-down/input)
22 | GATGATTGTTCTCCCAGCTGATGAATTTCCGAAGTCGAGTAAACAAATTTTCCTAATCTTTCTGTTCAAGCGCCATCTAC | 0.787 RPM ratio (pull-down/input)
23 | GATGATTGTTCTCCCAGCTGATGAATTTGTATACTCGAGTAAACAAATTTTCCTAATCTTTCTGTTCAAGCGCCATCTAC | 2.13 RPM ratio (pull-down/input)
24 | GATGATTGTTCTCCCAGCTGATGAATTCTGTACATCGAGTAAACAAATTTTCCTAATCTTTCTGTTCAAGCGCCATCTAC | 1.09 RPM ratio (pull-down/input)
25 | GATGATTGTTCTCCCAGCTGATGAATTTTGTTGGTCGAGTAAACAAATTTTCCTAATCTTTCTGTTCAAGCGCCATCTAC | 2.26 RPM ratio (pull-down/input)
26 | GATGATTGTTCTCCCAGCTGATGAATTGAGTATATCGAGTAAACAAATTTTCCTAATCTTTCTGTTCAAGCGCCATCTAC | 1.1 RPM ratio (pull-down/input)
27 | GATGATTGTTCTCCCAGCTGATGAATTGAAAGCATCGAGTAAACAAATTTTCCTAATCTTTCTGTTCAAGCGCCATCTAC | 1.2 RPM ratio (pull-down/input)
28 | GATGATTGTTCTCCCAGCTGATGAATTCAATTTGTCGAGTAAACAAATTTTCCTAATCTTTCTGTTCAAGCGCCATCTAC | 1.07 RPM ratio (pull-down/input)
29 | GATGATTGTTCTCCCAGCTGATGAATTCCGTCCTTCGAGTAAACAAATTTTCCTAATCTTTCTGTTCAAGCGCCATCTAC | 0.801 RPM ratio (pull-down/input)
30 | GATGATTGTTCTCCCAGCTGATGAATTGAAACGCTCGAGTAAACAAATTTTCCTAATCTTTCTGTTCAAGCGCCATCTAC | 0.86 RPM ratio (pull-down/input)
31 | GATGATTGTTCTCCCAGCTGATGAATTTGTGTAATCGAGTAAACAAATTTTCCTAATCTTTCTGTTCAAGCGCCATCTAC | 1.97 RPM ratio (pull-down/input)
32 | GATGATTGTTCTCCCAGCTGATGAATTTGTGTTCTCGAGTAAACAAATTTTCCTAATCTTTCTGTTCAAGCGCCATCTAC | 1.48 RPM ratio (pull-down/input)
33 | GATGATTGTTCTCCCAGCTGATGAATTAGACTGATCGAGTAAACAAATTTTCCTAATCTTTCTGTTCAAGCGCCATCTAC | 0.851 RPM ratio (pull-down/input)
34 | GATGATTGTTCTCCCAGCTGATGAATTTGATGTTTCGAGTAAACAAATTTTCCTAATCTTTCTGTTCAAGCGCCATCTAC | 1.16 RPM ratio (pull-down/input)
35 | GATGATTGTTCTCCCAGCTGATGAATTCACGCTGTCGAGTAAACAAATTTTCCTAATCTTTCTGTTCAAGCGCCATCTAC | 0.895 RPM ratio (pull-down/input)
36 | GATGATTGTTCTCCCAGCTGATGAATTTTTTGCTTCGAGTAAACAAATTTTCCTAATCTTTCTGTTCAAGCGCCATCTAC | 0.938 RPM ratio (pull-down/input)
37 | GATGATTGTTCTCCCAGCTGATGAATTGAATGGTTCGAGTAAACAAATTTTCCTAATCTTTCTGTTCAAGCGCCATCTAC | 0.852 RPM ratio (pull-down/input)
38 | GATGATTGTTCTCCCAGCTGATGAATTGTCATATTCGAGTAAACAAATTTTCCTAATCTTTCTGTTCAAGCGCCATCTAC | 1.17 RPM ratio (pull-down/input)
39 | GATGATTGTTCTCCCAGCTGATGAATTACACTCGTCGAGTAAACAAATTTTCCTAATCTTTCTGTTCAAGCGCCATCTAC | 1.15 RPM ratio (pull-down/input)
40 | GATGATTGTTCTCCCAGCTGATGAATTTGCGTGCTCGAGTAAACAAATTTTCCTAATCTTTCTGTTCAAGCGCCATCTAC | 1.05 RPM ratio (pull-down/input)
